# Test system: VDR:RXRa (NR concentration 270 nM, RXRa partner concentration 90 nM)
# Assay: PBM binding z-score (relative to random genomic background probes); higher = stronger binding; sequences stand for … in GC…GCGATTGACAGCGTAGAATGAAGG
# Method: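 Protein-binding microarray (Agilent 4x180K custom design, double-stranded 60-nt probes: 5' GC cap, 34-nt variable region, 24-nt constant primer region; full probe sequence given). Purified or IVT nuclear receptor:RXRα heterodimers (3:1 NR:RXRα, mostly 270:90 nM) or homodimers were incubated for 1 h in PBS with 2% milk and no ligand, then detected with Alexa488 antibodies. Fluorescence from o1-orientation probes (~5 replicates averaged) was converted to z-scores against 500 random hg19 background probes. Variable regions are seed direct-repeat (DR0–DR5) sites, all their single-nucleotide variants and half-site ablations.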
row,Sequence,PBM binding z-score
1,TCGAGCAGGCCAGAGGGTCACTCAAGAGGTACGG,1.48
2,CCTGCTAGGTCAATAGTCAGCTAAAGCAGCTCGC,0.487
3,TATACAGGGTCAACGGCCAGAGTACGAATGTCGA,4.6
4,ATATGTAGGTTAAGGGGCATTCAGGTTGGTTCGC,2.2
5,ACTAGCAGGCCAAGTTTGGGTCACTCAGACAAAG,0.43
6,TCGGCTAGGTCAACGATGGTCAGCTAATCTGCTA,1.73
7,ACTAGCAGGCCAAGGGTCACTAAAGATTAGTCCG,2.62
8,TCTTGTAGATCAGCAGGTTAATAAAGCTGGCCAA,0.526
9,GCTTATGGGTCAAAGGTTATAGCATGAATAGAAT,4.82
10,CCTACTGTGCCAAAGGTCATTGATTCCAATGCTC,5.13
11,CTCGAAAGGTTGGTTGAGGTGAGTATACGGATAA,0.828
12,GCTTGTAGATCAAGGTTAAGAAGGACTAAGCTAA,0.438
13,CCGACTGGGGCAGAAAGGTTACCATACCATCCGG,0.836
14,CCTACTGGGCCACGAAAGGTCATTTATTCAGTGA,4.27
15,ATAACGAGGGCACGCTGAGTTGATAGCAGAGTAG,2.27
16,GTCCCAAGGTGAATAGGTCGTTGATGAGTAGGCG,0.855
17,AGAATGAGGTTACCAAAGATCTGGGAAACGCTTG,0.954
18,TCAGACAGATGAAGGTAACTCAGGTACGCAGTCG,0.608
19,TCATATAGGAAATACAGGTGAAAGTCGGCATCTA,1.02
20,ACTATTAGTTGATACGAGGGCAACCGATAGGTTG,0.867

row,Sequence,PBM binding z-score
1,CAAACTAGGTCACAGAGGTCAAAGCCCGTGCGTA,7.81
2,CGAACGCGGGCATGAGTTGATAGCAAATGCCGAT,-0.376
3,AATAGCAGGCCAAGTTTGGGTCACTCAAACAAAG,0.703
4,CAAACTAGGTCACCGGAAGGTCAAACTCCGCATG,6.17
5,CGTGCAAGGTCAAAGGTCAGTGAAGAGATGACGG,6.7
6,CGTCCAAGGTCAAGGTCAGTTAAAGAGACTCGAA,4.83
7,TCTGCTAGGTTAACGATGGTCAGCTAATCTGCTA,-0.0905
8,TCTTGTGGATCAATAGAGGTTAAGAAAGTGCGCT,1.73
9,CCAAGTTGGTCAAGGTCACACACGCTATAGGTAC,4.79
10,ATCGAAAGGTCGAGGTGAGTACAGAGAAAGGGAA,4.25
11,TAGCCTAGGTCATGGGCGAGTATACCACGCGAAC,2.32
12,CCCACTGGGCCAAAAAGGTCATTGATGCCGATAA,4.94
13,CGAACTAGGTCAGAACAGGACAGTCAAGGATGAT,0.754
14,CCGATTGGGGCAAGGTTACCATAACGCACAGCCA,0.0829
15,ACAGACAGGTGATGAAGGTAACTCGGGCTATCAT,0.101
16,TCTTGAAGATCAGCAGGTTAAGAAAGCTGGCCAA,0.374
17,ACTAGCAGGCCAAGTTTGGGTCACTGAAACAAAG,0.731
18,CCTATTAGTTGATCATAAGGGCAACCGAAGCTCG,0.485
19,AGAATGAGGTTAAGATCAAGGAAACAGAATACAT,1.09
20,AGAATCAGGTTATACGTAGATCAGGGAAGAAAGT,0.368

# — the supplement of paper PMC6555819
